The results in this text go back to the supplement of paper PMC7335073.

Over roughly 4,100 sequences, “relative CpG methylation activity (normalised to average over all NNNCGNNN flanks)” has its median near 0.87; the highest 2% begin near 2.4. Shown is part of a subset that was picked to be rich in the highest values.

The assay has as its target DNMT3A catalytic domain (mouse) (UniProt O88508). Kind of assay: relative CpG methylation activity (normalised to average over all NNNCGNNN flanks) (relative (1 = mean)); higher = more methylation of the central CpG. The conditions noted are these: system: in vitro, murine catalytic domain; CpG state: hemimethylated substrate pool; residues: 608-908. The method, then:
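Deep enzymology: a pool of dsDNA substrates with a central CpG flanked by 10 random nucleotides on each side was methylated by the murine DNMT3A or DNMT3B catalytic domain (0.8 mM SAM, 37 °C, 60 min). Methylation was then read out by hairpin ligation, bisulfite conversion and NGS. Values are the average methylation of each NNNCGNNN context (±3 flanks; the outer flanks are random and averaged over), normalised to the overall mean, so 1 = average activity.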
For the sequence GTGCGCTC, the “relative CpG methylation activity” value turned out to be 2.03.

Regarding TGCCGCGC, the “relative CpG methylation activity” value is 0.766.

As for AGCCGGGA, the “relative CpG methylation activity” value was 0.357.

As to GTCCGCTG, the “relative CpG methylation activity” value was 1.42.

For the sequence TTACGCGT, the “relative CpG methylation activity” value worked out at 1.81.

Turning to TGCCGTCT, the “relative CpG methylation activity” value is 1.28.

With CCTCGCCG, the “relative CpG methylation activity” value was determined as 1.68.

As for TTACGCCT, the “relative CpG methylation activity” value was found to be 2.38.

GGTCGAAA: the “relative CpG methylation activity” value turned out to be 0.512.

For the sequence ACACGCCT, the “relative CpG methylation activity” value is 2.44.

Take TGTCGGTC: the “relative CpG methylation activity” value is 0.542.

Consider GAACGAGC, for which the “relative CpG methylation activity” value was 1.12.

With ACACGCAC, the “relative CpG methylation activity” value turned out to be 1.72.

Consider TCACGCTA, for which the “relative CpG methylation activity” value amounted to 1.56.

Regarding CTACGTCC, the “relative CpG methylation activity” value came out at 2.8.

On to CTACGCAC, for which the “relative CpG methylation activity” value was determined as 2.15.

For TGACGTCC, the “relative CpG methylation activity” value is 1.32.

For GCACGGGC, the “relative CpG methylation activity” value is 1.47.

TTACGAGC: the “relative CpG methylation activity” value was 2.12.

As for CTACGCTT, the “relative CpG methylation activity” value was 2.38.

For TTGCGCCA, the “relative CpG methylation activity” value is 1.75.

For the sequence GACCGCTC, the “relative CpG methylation activity” value was 1.78.

TGACGTCA: the “relative CpG methylation activity” value came out at 0.989.

For GTGCGCCA, the “relative CpG methylation activity” value was determined as 2.05.

Consider CCGCGGAA, for which the “relative CpG methylation activity” value amounted to 0.965.

As for AAACGGTC, the “relative CpG methylation activity” value stood at 0.701.

For the sequence ATCCGCTG, the “relative CpG methylation activity” value was 1.62.

As to CTACGTGA, the “relative CpG methylation activity” value amounted to 1.2.

Regarding TTCCGCCG, the “relative CpG methylation activity” value stood at 2.55.

As to AGACGGTC, the “relative CpG methylation activity” value is 1.15.

For CATCGACC, the “relative CpG methylation activity” value was found to be 0.793.

With AAACGTAA, the “relative CpG methylation activity” value turned out to be 0.891.

As to ACGCGCGG, the “relative CpG methylation activity” value was found to be 0.42.

In the case of TGTCGGAA, the “relative CpG methylation activity” value was determined as 0.614.

On to CCTCGCCA, for which the “relative CpG methylation activity” value was 1.67.

As for ATACGCAT, the “relative CpG methylation activity” value was 1.79.

ACTCGATG: the “relative CpG methylation activity” value came out at 0.513.

Consider GTACGTCA, for which the “relative CpG methylation activity” value turned out to be 2.5.

Take GTACGTCG: the “relative CpG methylation activity” value is 1.85.

On to CTGCGCCT, for which the “relative CpG methylation activity” value stood at 1.81.

With TATCGACT, the “relative CpG methylation activity” value was determined as 0.753.

Consider TGCCGCTC, for which the “relative CpG methylation activity” value was 1.84.

For the sequence GCACGAGG, the “relative CpG methylation activity” value amounted to 0.755.

As for AGACGATG, the “relative CpG methylation activity” value was determined as 0.457.

Consider TTCCGTCG, for which the “relative CpG methylation activity” value stood at 2.09.

As to TTCCGCCT, the “relative CpG methylation activity” value worked out at 2.6.

Take GTCCGCCA: the “relative CpG methylation activity” value was 1.87.

Turning to CCACGCAC, the “relative CpG methylation activity” value was 1.81.

Regarding ACACGCCC, the “relative CpG methylation activity” value worked out at 2.4.

For CTACGCTA, the “relative CpG methylation activity” value is 2.5.

On to CTTCGCTT, for which the “relative CpG methylation activity” value is 1.78.

TTACGCAT: the “relative CpG methylation activity” value came out at 2.29.

Take TGCCGCCG: the “relative CpG methylation activity” value came to 1.03.

As to CTACGCCT, the “relative CpG methylation activity” value was found to be 2.79.

With GTACGCAC, the “relative CpG methylation activity” value turned out to be 1.87.

For ATACGCCA, the “relative CpG methylation activity” value stood at 2.6.

Regarding CCCCGCCT, the “relative CpG methylation activity” value came to 2.14.

CTACGAGA: the “relative CpG methylation activity” value was determined as 1.72.
